# Experimental data: PubChem BioAssay (NCI)
# About 83,000 compounds went through this panel and 20% of them were active in at least one assay; those are over-represented in the sample as a whole.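 Method: cells in 96-well plates; compound added at one concentration; 48 h incubation; percent growth measured; values under 10 scored active.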 Values without a mark were called inactive. Active and inactive are the calls of the source.
# Columns and labels:
# Assay in all cases: NCI-60 one-dose screen, 48 h (100 = growth as untreated, 0 = no growth, -100 = all killed)
# Conditions in all cases: 10 µM unless noted
# [1] = system: DU-145 prostate
# [2] = system: K-562 leukemia
# [3] = system: MALME-3M melanoma
# [4] = system: MDA-MB-231 breast
# [5] = system: RXF 393 renal
# [6] = system: SF-268 CNS
# [7] = system: SF-295 CNS
# [8] = system: SF-539 CNS
# [9] = system: UACC-257 melanoma
# [10] = system: M14 melanoma
SMILES,growth [1],growth [2],growth [3],growth [4],growth [5],growth [6],growth [7],growth [8],growth [9],growth [10]
O=c1[nH]nc(-c2ccccc2)c2sc3ncc(-c4ccc(Br)cc4)n3c12,28.6%,16.1%,52.4%,69.1%,57.9%,51%,48.9%,41.3%,66%,42.3%
CC(=O)Nc1ccc(-n2cnc3cc(-c4ccc(OCCN5CCCCC5)cc4)ccc32)cc1,89.3%,1.57% (active),77.5%,76.1%,80.4%,84.1%,96.7%,14.4%,108%,47.1%
Fc1ccc2c(-c3cncn3CCc3ccccc3)c[nH]c2c1,104%,74.6%,91.4%,87.8%,79.6%,83.9%,83.5%,94.6%,94.6%,90.8%
O=S(=O)(NCCNc1nccc(-c2c(-c3cccc(F)c3)nc3sccn23)n1)c1ccccc1,40%,23.9%,68.5%,66%,64.1%,43.5%,47.4%,65.5%,65.3%,41.4%
COc1ccc(CNCCN2C(=O)c3ccc4c5c(ccc(c35)C2=O)C(=O)N(CCNCc2ccc(OC)c(OC)c2OC)C4=O)c(OC)c1OC,-41.7% (active),-10.8% (active),-73% (active),-8.31% (active),-32.3% (active),-2.06% (active),-44.8% (active),-47.7% (active),-85.1% (active),-58.3% (active)
Cc1cccc(NC(=O)Nc2ccc(-n3cnc4cc(-c5ccc(O)cc5)ccc43)cc2)c1,33.9%,14.2%,28.4%,47.3%,58.4%,42.3%,18.4%,29.1%,32.3%,21.4%
Cc1ccc(S(=O)(=O)NNC(=O)/C(=C\c2ccc(Cl)cc2)c2nc3ccccc3s2)cc1,101%,84%,98.6%,95.6%,101%,91.9%,103%,104%,98%,86%
CCOC(=O)CCN(CC(C)C)C(=S)Nc1ccccc1,108%,103%,102%,106%,122%,104%,101%,100%,102%,99%
O=S(=O)(NCCCNc1nccc(-c2c(-c3cccc(F)c3)nc3sccn23)n1)c1cccc(F)c1,55.5%,20.1%,63.2%,75.9%,78.8%,55.6%,51.1%,86.4%,50.8%,28.6%
O=S(=O)(NCCCNc1nccc(-c2c(-c3cccc(F)c3)nc3sccn23)n1)c1cccc2ccccc12,49.9%,15.2%,78.7%,4.05% (active),62.9%,44.5%,34.6%,72.8%,72.9%,42.7%
O=C(N/N=C/c1ccc(Oc2ccccc2)cc1)c1cnn2c1NC(c1ccccc1)C2 (stereo not given),49.2%,46.4%,20.5%,72.8%,71.5%,64.5%,18.6%,37.5%,59.8%,46.2%
O=C(c1nnc(Nc2ccccc2Br)o1)c1c[nH]c2ccccc12,107%,112%,105%,88.9%,125%,105%,108%,104%,92.6%,92.5%
